High-throughput results: PubChem, several laboratories
Rows were chosen to be rich in hits. Some 3.2% of all compounds tested hit in one or more screens of this group.
TMEM16A act – mouse TMEM16A channel activation, primary screen | HEK293 TMEM16A/YFP-H148Q/I152L, iodide quench fluorescence; hits give low values | hit rate 0.3% among 340,000 | B-score at 10 µM | Q8BHY3 | AID 623877;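 active = fluorescence-ratio B-score plate-corrected deviation score at least 3 library SD below zero, with starting fluorescence score within 5 deviations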;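 note: channel opened by trigger with iodide after compound preincubation; score built on the fluorescence ratio of max minus min over baseline; more negative score means more quench and so TMEM16A activation or potentiation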
CHT allo act – human CHT allosteric activation. Q9GZV3. CHT-expressing cells, membrane potential dye, choline EC20; hits give high values; LV-AA mutant CHT in HEK293 cells. B-score at 10 µM. hit rate 0.49% among 310,000. AID 488977;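 active = initial fluorescence not abnormally high and integrated response B-score, plate-corrected, over 3 SD above library mean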
Target sequence (Q9GZV3 whole entry, looked up): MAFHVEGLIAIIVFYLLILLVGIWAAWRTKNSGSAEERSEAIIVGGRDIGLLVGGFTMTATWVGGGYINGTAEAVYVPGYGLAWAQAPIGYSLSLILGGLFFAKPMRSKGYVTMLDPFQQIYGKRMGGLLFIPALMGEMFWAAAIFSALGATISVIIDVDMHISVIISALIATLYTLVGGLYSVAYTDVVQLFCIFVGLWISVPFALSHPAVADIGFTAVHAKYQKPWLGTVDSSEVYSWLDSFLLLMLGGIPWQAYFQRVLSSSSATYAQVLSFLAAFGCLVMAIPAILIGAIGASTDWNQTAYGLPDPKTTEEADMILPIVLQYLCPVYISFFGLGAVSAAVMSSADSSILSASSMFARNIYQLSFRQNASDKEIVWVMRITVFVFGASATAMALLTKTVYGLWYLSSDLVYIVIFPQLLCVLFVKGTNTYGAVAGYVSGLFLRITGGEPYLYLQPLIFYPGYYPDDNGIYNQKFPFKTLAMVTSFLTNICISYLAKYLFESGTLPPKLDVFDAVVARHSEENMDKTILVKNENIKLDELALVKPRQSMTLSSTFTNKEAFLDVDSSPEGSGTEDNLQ
CHT inh – inhibitors of human choline transporter CHT; Q9GZV3; CHT-expressing cells, membrane potential dye, choline response; hits give low values; B-score at 10 µM; hit rate 0.86% among 310,000; AID 488975;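 active = B-score over 3 SD under the library average, and starting fluorescence ratio not unusually high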;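 note: choline stimulus applied at its EC90 after an EC20 pre-addition; B-score computed on integrated fluorescence ratio after choline addition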
Rce1 inhib – inhibitors of yeast Ras-converting enzyme; yeast membranes, quenched prenylated peptide cleavage fluorescence; calls only; hit rate 0.27% among 290,000;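 active = fall in fluorescence gain of 50% or more versus controls, with final raw signal at or below 3038400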;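 note: plate controls were neutral control wells for no effect and wells lacking membranes for full effect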
ANO1 block – mouse TMEM16A channel inhibition, primary screen; Q8BHY3; HEK293 TMEM16A/YFP iodide influx fluorescence, ionomycin; normalized B-score (activity score, 25-100; higher = stronger inhibition) at 10 µM; hit rate 1.2% among 310,000; AID 588511;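 active = ratio plate-corrected score three or more library SD toward inhibition, starting fluorescence score within five deviations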;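 note: score derived from kinetic fluorescence span divided by baseline fluorescence per well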
Kir21 inh – inhibitors of mouse Kir2.1 inward-rectifier potassium channel. hit rate 0.85% among 310,000. AID 1672. B-score at 10 µM. HEK293-Kir2.1, FluxOR thallium flux fluorescence; hits give low values. P35561;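 active = fluorescence ratio B-score at or below minus 3 SD of library scores, with starting-brightness B-score within 2 SD, cut at about -4.2 in these data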;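 note: channel flux triggered by added potassium and thallium sulfate stimulus; B-score of peak minus minimum fluorescence over baseline after thallium stimulus; more negative B-score means stronger Kir2.1 block with less thallium influx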
CHT act confirm – human CHT activation, confirmatory screen; shares compounds with CHT allo act; CHT-expressing cells, membrane potential dye fluorescence (FDSS); % of choline EC20–EC90 response window; HEK293 expressing CHT LV-AA mutant; choline added at its EC20; activation, % at 10 µM; hit rate 91% among 2,500;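 active = primary screen active, with duplicate mean activation above negative control mean plus 3 SD, cut at about 11% in these data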
HEK293 MP dye – counter-screen for CHT activators: effect in parental HEK293 cells; shares compounds with CHT allo act; membrane potential dye fluorescence (FDSS); measured after EC20 choline addition; ratio readout change at 10 µM, hits read low; hit rate 62% among 2,500; AID 623908;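 active = duplicate-averaged ratio beyond 3 SD from buffer wells, up or down, though filed actives are nearly all decreases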
Active calls of the source: *; i = inactive; nt = no result given; + = active, no number.

SMILES | TMEM16A act | CHT allo act | CHT inh | Rce1 inhib | ANO1 block | Kir21 inh | CHT act confirm | HEK293 MP dye
O=C(NCC(c1ccco1)N1CCc2ccccc2C1)c1cccc(F)c1 (configuration not stated) | i | i | i | i | i | -1.9 | 11* | i
CCC1(c2ccc(Cl)cc2)NC(=O)N(CC(=O)N2CCN(C(=O)c3ccco3)CC2)C1=O (configuration not stated) | i | nt | nt | nt | nt | nt | nt | nt
COCCCn1c(SCC(=O)NNC(=O)c2cccc(O)c2)nnc1-c1ccncc1 | i | i | i | i | i | 2 | nt | nt
Cc1ccc(Nc2nc3ccccc3n3cnnc23)cc1Cl | i | i | i | i | i | -0.74 | nt | nt
Cc1cc(=O)[nH]c(Nc2ccc(N(C)C)cc2)n1 | i | i | i | i | i | 1.5 | nt | nt
CCOC(=O)c1c(N)n(C2CC(C)(C)NC(C)(C)C2)c2nc3ccccc3nc12 | i | 6.7* | i | i | i | 1.3 | 57* | -72*
CC(C)C1Oc2ccccc2N(CC(=O)NC2CCCCC2)C1=O (configuration not stated) | i | i | i | i | i | 0.85 | 9.8* | i
COc1ccccc1/C=C/CN1CCCC(CCC(=O)NCc2ccc(F)c(F)c2)C1 (configuration not stated) | i | i | i | i | i | -0.09 | nt | nt
O=C(Nc1ccccc1N1CCN(c2ccc(F)cc2)CC1)C12CC3CC(CC(C3)C1)C2 | i | i | i | i | i | -1.4 | nt | nt
Cc1nc2ccccc2c2c1CC(C)S2 (configuration not stated) | i | i | i | i | i | -1.6 | 42* | -53*
O=C1CN(C(=O)COC(=O)c2cc(S(=O)(=O)N3CCOCC3)ccc2Cl)c2ccccc2N1 | i | i | i | i | i | -2.9 | nt | nt
Cc1cc(NC(=O)CSc2ccc3nnc(-c4ccccc4)n3n2)no1 | i | 7.1* | i | i | i | 1.1 | 48* | -32*
Cc1ccccc1NP1(=O)OCCCN1Cc1ccccc1Cl (configuration not stated) | i | nt | nt | nt | nt | nt | nt | nt
COc1cc(NS(C)(=O)=O)ccc1Nc1c2ccccc2nc2ccccc12 | i | 8.3* | i | nt | i | nt | 13* | -54*
CC(C)c1nc(N2CCN(C(=O)c3ccco3)CC2)c(C#N)c2c1COC(C)(C)C2 | i | 6.6* | i | i | i | -2.1 | 23* | i
COc1ccc2c(c1)[nH]c1c(=O)n(CCN3CCOCC3)cnc12 | i | i | i | i | i | 1.7 | nt | nt
O=C(NCc1ccccc1)C1(C(F)(F)F)C/C(=C/CCO)CCCO1 (configuration not stated) | i | i | i | i | i | -0.45 | nt | nt
COc1ccc(COC(=O)c2cc([N+](=O)[O-])ccc2N2CCOCC2)cc1F | i | 9.4* | i | i | i | 0.03 | 67* | i
c1cc(N2CCCCC2)nc(N2CCCCC2)n1 | i | nt | nt | nt | nt | nt | nt | nt
N#CCCN(C(=O)COC(=O)Cc1c[nH]c2ccccc12)c1ccccc1 | i | i | i | i | i | -0.21 | nt | nt
CCCN(CC(=O)Nc1ccccc1Br)CC(=O)Nc1ccc(F)c(F)c1F | i | i | i | i | i | -0.63 | 18* | i
Cc1ccn2cc(-c3ccc(O)c(O)c3)nc2c1 | i | i | i | i | i | 2.2 | 36* | -40*
Cn1c(=O)c2c3c(sc2n2cnnc12)CCC3 | i | i | i | i | 25* | 1 | 30* | -39*
CCOC(=O)c1c[nH]c2nc(C)ccc2c1=O | i | 10* | i | i | i | -1.1 | 63* | -63*
COc1cc(OC)c2ccc(=O)oc2c1C(CC(=O)N1CCN(c2ccccc2)CC1)c1ccc2c(c1)OCO2 (configuration not stated) | i | i | i | i | i | 0.43 | 33* | i
SMILES | TMEM16A act | CHT allo act | CHT inh | Rce1 inhib | ANO1 block | Kir21 inh | CHT act confirm | HEK293 MP dye
CC(=O)N1CCN(c2ccc(NCc3ccc(C)cc3)cc2)CC1 | nt | i | i | i | i | 0.75 | nt | nt
CCOc1ccc(NCC(=O)N/N=C/C=C/c2ccccc2)cc1 | i | i | i | i | i | -0.06 | nt | nt
CCSc1nnc(NC(=O)c2nc3nc(C)cc(C)n3n2)s1 | i | 6.3* | i | i | i | 1.7 | 48* | -41*
CCN1CCN(c2nc3c(c(=O)[nH]c(=O)n3C)n2CCCc2ccccc2)CC1 | i | i | i | i | i | 2.3 | 33* | -54*
CN(CC(=O)Nc1cccc(F)c1)C(=O)c1cc([N+](=O)[O-])ccc1N1CCOCC1 | i | i | i | i | i | 0.36 | nt | nt
CCOC(=O)CSc1nc(C)c2cc(OC)ccc2n1 | i | i | i | i | i | 0.22 | nt | nt
COC(=O)CSc1nnc(CNC(=O)c2ccc(OC)c(OC)c2)n1C | i | i | i | i | i | 0.49 | nt | nt
Oc1ccc(-c2cn3ccccc3n2)cc1O | i | i | i | i | i | 0.6 | 37* | -42*
COc1cc(-c2nc3ccccn3c2NCC2CCCO2)ccc1O (configuration not stated) | i | i | i | + | i | 0.01 | 44* | -47*
COc1cccc(/C=N/NC(=O)CSc2ccccc2C)c1OC | i | i | i | i | i | -0.76 | nt | nt
CC(C)(C)NCCOCCOc1ccc(Cl)cc1C(C)(C)C | i | i | i | i | i | -1 | nt | nt
COc1ccc(NC(=O)CSc2nccn2-c2ccccc2)cc1 | i | i | i | i | i | -2.1 | nt | nt
CCN(C(=O)COC(=O)c1ccccc1OCc1ccc(Cl)cc1)C1CCS(=O)(=O)C1 (configuration not stated) | i | nt | nt | nt | nt | nt | nt | nt
CCCCN(C(=O)c1ccc(C)o1)c1c(N)n(CC(C)C)c(=O)[nH]c1=O | i | nt | nt | nt | nt | nt | nt | nt
O=C(Nc1ccc(F)c(Cl)c1)C1CC2CCC1C2 (configuration not stated) | i | i | i | i | i | 1.4 | nt | nt
COC1=C(Nc2ccccc2OC)C(=O)c2ccccc2C1=O | i | 8.7* | i | i | i | 0.64 | 37* | -41*
O=C(COC(=O)c1ccc(Cl)nc1)Nc1ccc2c(c1)OCCO2 | i | nt | nt | nt | nt | nt | nt | nt
